# Source: PubChem BioAssay AID504834 (National Center for Advancing Translational Sciences (NCATS), 2011)
# The campaign covered roughly 320,000 compounds. About 22,000 (6.9%) were called active. Not shown: some 27% with an inconclusive outcome. Calls come from the whole dose curve; as a rule, active = well fitted inhibition curve with a large enough effect; inconclusive = small, poorly fitted or top-dose-only effect, or another doubt; inactive = no such curve, though single readings can be large or run the other way. What follows is part of a selection rich in actives, with near analogues and random picks from the rest. Entries that show only a call come without a potency.
# Assay: Primary qHTS for delayed death inhibitors of the malarial parasite plastid, 96 hour incubation
# Conditions: P. falciparum luciferase reporter growth; series mostly up to 28.7 µM
# Method in brief: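 Delayed-death screen, second-generation endpoint: infected erythrocytes, 2% hematocrit, 0.05% parasitemia final; 96 hours at 37 C, 5% CO2; luciferase detection reagent; luminescence decrease equals reduced growth.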
# Potency is the fitted concentration of half-maximal effect.
row,Compound,Potency
1,CC1=C(C(N)=O)C(c2ccc(F)cc2)n2nc(CCCO)nc2N1 (stereo unspecified),inactive
2,Cc1nc2nc(C)c(NS(=O)(=O)c3ccc(C(C)(C)C)cc3)c(=O)n2[nH]1,inactive
3,Cn1c2ccccc2c2c(C(=O)N3CCN(c4ccc(F)cc4)CC3)cn(C3CCCC3)c(=O)c21,inactive
4,CC(=O)c1c(C)n(-c2ccc(N(C)C)cc2)c2ccc(OCC(N)=O)cc12,9.28 µM (active)
5,Cn1c2ccccc2c(=O)c2c(O)cccc21,inactive
6,N#Cc1nc(-c2cccc3ccccc23)oc1N,inactive
7,CCCc1ccc(OCC(O)CN2CCN(CCO)CC2)cc1 (stereo unspecified),10.4 µM (active)
8,Clc1ccc(Cn2ncc3c(NCc4cccnc4)ncnc32)cc1,inactive
9,O=C(CSc1ccc(-c2cccs2)nn1)Nc1ccccc1F,2.33 µM (active)
10,COc1ccc2cc1Oc1ccc(cc1)C[C@H]1c3cc(c(OC)cc3CCN1C)Oc1c(O)c(OC)cc3c1[C@H](C2)N(C)CC3,1.85 µM (active)
11,Cc1ccc(CNC(=O)c2c(-c3ccccc3)noc2C)cc1,inactive
12,Cn1ncc2c(N3CCCCC3)nc(NCCCO)nc21,inactive
13,Cc1ccccc1CSCC(=O)NC(=O)NC(C)(C)C,10.4 µM (active)
14,COCCn1c(SCC(=O)Nc2ccccc2F)nc2c(c1=O)SCC2,14.7 µM (active)
15,COc1ccc(C2NC(=O)N(C)C(C)=C2[N+](=O)[O-])cc1 (stereo unspecified),inactive
16,CCOc1cc(C)c(S(=O)(=O)NCc2ccccn2)cc1C,inactive
17,COc1ccccc1CN1CCCC(N2CCN(c3ccc(F)cc3)CC2)C1 (stereo unspecified),inactive
18,CCCOc1ccc2c3c(c(=O)oc2c1OCCC)CCC3,6.57 µM (active)
19,COc1cccc(NC(=O)c2ccccc2N(Cc2ccccc2)S(C)(=O)=O)c1,inactive
20,Cc1sc2ncn(CC(=O)NCCCC(=O)NCc3ccc(F)cc3)c(=O)c2c1C,inactive
21,CCC(=O)c1ccc(OC(=O)/C=C/c2cc(OC)c(OC)c(OC)c2)cc1,inactive
22,O=C(CSc1ccc(-c2ccc(F)cc2)nn1)Nc1ccc2c(c1)OCCO2,inactive
23,COC(=O)C1=CO[C@@H](O[C@@H]2O[C@H](CO)[C@@H](O)[C@H](O)[C@H]2O)C2C1C[C@H](O)[C@@H]2C (stereo partly specified),inactive
24,CCc1nc2cccnc2n1-c1ccc(C(=O)O)cc1,inactive
25,CN(C)c1ccc(C2Nc3ccccc3C(=O)N2NS(=O)(=O)c2ccccc2)cc1 (stereo unspecified),inactive
26,CCOC(=O)N1CCN(S(=O)(=O)c2ccc(Br)cc2)CC1,inactive

row,Compound,Potency
1,CC(=O)NC1CCN(CC(=O)Nc2nccs2)CC1,inactive
2,Cc1ccc(Nc2nc(-c3ccc(O)cc3O)cs2)nc1,inactive
3,Cc1c(C(=O)OCC(=O)N2CCCC2=O)oc2ccccc12,inactive
4,COc1cc(C=O)c(Br)cc1OCC(=O)NCc1ccccc1,11.7 µM (active)
5,COc1ccc(NC(=O)CN2C(=O)COc3ccc(S(=O)(=O)N4CCOCC4)cc32)cc1,inactive
6,Cc1cccc(-n2c(=O)c3c(C)c(C)sc3n(CC(N)=O)c2=O)c1,inactive
7,CC(OC(=O)CNC(=O)c1ccco1)C(=O)Nc1ccc(Cl)cn1 (stereo unspecified),inactive
8,CC1CCN(S(=O)(=O)c2ccc3c(c2)n(C)c(=O)n3C)CC1,inactive
9,CC(C)Cc1nc(Cl)c(C#N)c2c1CCC2,inactive
10,CC(C)OCC(O)CN1CCN(C(c2ccccc2)c2ccccc2)CC1 (stereo unspecified),inactive
11,CN(CC(=O)Nc1ccc(F)cc1)CC(=O)N1CCCCC1,inactive
12,O=C(COc1ccccc1Cl)Nc1ccccc1C(=O)NC1CC1,inactive
13,O=C(COC(=O)C1CC2CCCC(C1)C2=O)NC(=O)c1ccccc1 (stereo unspecified),inactive
14,Cc1ccc(-c2nnc(Nc3ccc(C(=O)N(C)C)cc3)c3ccccc23)cc1S(N)(=O)=O,inactive
15,Cc1ccc2c(cnn2C(=O)CCC(=O)NC2CCCC2)c1,inactive
16,O=C(Nc1ccccc1F)c1ccc(S(=O)(=O)N2CCCCCC2)cc1,inactive
17,COCCCC1CCN(C(=O)C2CCC(=O)N(C3CCCCCC3)C2)CC1 (stereo unspecified),inactive
18,COc1ccc(CCNC(=O)CN(C)S(=O)(=O)c2ccc3nc(C)sc3c2)cc1OC,inactive
19,O=C(c1cc2ccccc2s1)N1CCN(c2ccccn2)CC1,inactive
20,COC(=O)c1cc(NC(=O)c2nn(C)c(=O)c3ccccc23)cc(C(=O)OC)c1,inactive
21,COc1ccc([C@H]2CC(=O)C=C(c3ccc(OC(F)(F)F)cc3)C2)cc1OC,11.7 µM (active)
22,COc1ccc(NC(=O)CCNS(=O)(=O)c2ccc3c(c2)c(=O)n(C)c(=O)n3C)cc1OC,inactive
23,Cc1ccc(Nc2ncnc3c2cnn3C)c(C)c1,inactive
24,NC(=O)c1ccsc1NC(=O)COC(=O)COc1ccc(C=O)cc1,inactive
25,O=C(NCC(c1cccs1)N1CCOCC1)c1cc(Cl)ccc1[N+](=O)[O-] (stereo unspecified),inactive
26,O=C(CSc1nc2ccccc2[nH]1)N/N=C/C=C\c1ccccc1[N+](=O)[O-],inactive

row,Compound,Potency
1,COc1ccccc1C1C(C(N)=O)=C(C)Nc2nc(CCCO)nn21 (stereo unspecified),inactive
2,COc1ccc(-n2nc(C(=O)NCC(=O)Nc3cccc(C)n3)c3ccccc3c2=O)cc1,inactive
3,COc1ccc(C(=O)O)cc1S(=O)(=O)NCc1cccnc1,inactive
4,CN(C)NC(=O)c1csnc1-c1c(Cl)cccc1Cl,inactive
5,CC(/C=C/C1(O)C(C)CC(=O)CC1(C)C)OC1OC(CO)C(O)C(O)C1O (stereo unspecified),inactive
6,CCN(CC)C(=O)C(=O)Nc1cccc(Br)c1,inactive
7,CC(C)CNc1ncnc2c1cnn2Cc1ccc(Cl)cc1,11.7 µM (active)
8,CC(=O)Nc1ccc(C(=O)C(Cc2ccccc2)N(C)C)cc1 (stereo unspecified),inactive
9,COc1cc(C(=S)NCc2ccccc2)cc(Br)c1O,inactive
10,CC(C)OC(=O)CN1C(=O)c2ccccc2C1=O,7.38 µM (active)
11,O=C(NC1CCCC1)C(c1c(F)cccc1Cl)N(C(=O)c1csnn1)C1CC1 (stereo unspecified),inactive
12,CCCc1nc2c(c(=O)c3ccccc3n2C)c(=O)n1-c1cc(C)cc(C)c1,5.86 µM (active)
13,COc1ccc(NC(=O)NNC(=O)COc2cc(C)c(Cl)c(C)c2)c(OC)c1,inactive
14,COc1cc2c(cc1OC)C(c1cccc([N+](=O)[O-])c1)=NCC2,inactive
15,COc1cccc(N2CC(NS(=O)(=O)c3cccs3)CC2=O)c1 (stereo unspecified),inactive
16,O=C1CN(C(=O)COC(=O)c2cnc(Cl)c(Cl)c2)c2ccccc2N1,inactive
17,COc1ccccc1C(=O)NNC(=O)c1ccc(NC(=O)c2ccccc2)cc1,inactive
18,CC(NC(=O)Nc1cccc([N+](=O)[O-])c1)c1ccc2c(c1)OCO2 (stereo unspecified),2.08 µM (active)
19,Cc1ccc(S(=O)(=O)NCCCn2ccnc2)cc1C(=O)NC(C)C,inactive
20,Brc1ccc2ncnc(NCc3cccnc3)c2c1,inactive
21,CN(CCC1CCOCC1)C(=O)CC1C(=O)NCCN1Cc1cccc(F)c1 (stereo unspecified),inactive
22,COc1ccc(Cl)cc1NC(=O)CCN1CCOCC1,inactive
23,CCCCSc1nc2c(c(=O)n1CC)SC(C)C2 (stereo unspecified),inactive
24,CCN(CC(=O)NCc1cccs1)C(=O)c1ccc(OC)c(S(=O)(=O)N2CCOCC2)c1,inactive
25,Cc1ccc(NC(=O)Cc2nnc(SCC(=O)Nc3nncs3)n2C)cc1,inactive
26,O=C(Nc1ncccc1O)c1ccc(C(=O)c2ccccc2)cc1,0.928 µM (active)

row,Compound,Potency
1,CC(=O)Nc1ccc(S(=O)(=O)NCC2CCC(C(=O)NCCc3ccccc3)CC2)cc1 (stereo unspecified),inactive
2,CCOC(=O)c1csc(NC(=O)c2ccc(S(=O)(=O)N3CCCC3)cc2)n1,inactive
3,O=C(Nc1nonc1-c1ccc(Cl)cc1)c1ccco1,inactive
4,CC(C)CC(=O)N1CCN(Cc2cccc(Cl)c2)CC1,inactive
5,COc1cc(C(C(=O)NC2CCCC2)N(Cc2ccccc2)C(=O)c2snc(C(N)=O)c2N)ccc1O (stereo unspecified),inactive
6,CCSc1nc2c(c(=O)[nH]1)C(c1cccnc1)C(C(=O)OC(C)C)=C(C)N2 (stereo unspecified),1.31 µM (active)
7,COc1ccc(-c2cc(C(=O)NCCCN3CCCC3=O)c3ccccc3n2)cc1OC,inactive
8,C=CC1C(OC2OC(CO)C(O)C(O)C2O)OC=C(C(=O)OC)C1CC1CC(=O)CC(CC(=O)CCc2ccc(O)cc2)O1 (stereo unspecified),5.22 µM (active)
9,CC(C)(C)c1ccccc1NC(=O)CN1C(=O)NC2(CCCC2)C1=O,inactive
10,CC(C)C(=O)N1c2ccccc2NC2=C(C(=O)CCC2)C1c1ccc(N(C)C)cc1 (stereo unspecified),2.33 µM (active)
11,CCCc1ccc(OCC(O)CN2CCN(C(=O)OCC)CC2)cc1 (stereo unspecified),inactive
12,CCC(C)NC(=O)c1c(N)n(/N=C/c2cccs2)c2nc3ccccc3nc12 (stereo unspecified),10.4 µM (active)
13,CC1(C)C(C=C(Cl)Cl)C1C(=O)N(Cc1ccc(Cl)cc1)C1CCS(=O)(=O)C1 (stereo unspecified),11.7 µM (active)
14,CCOc1cc(/C=C2\C(=N)N3N=C(C)SC3=NC2=O)ccc1OCCOc1ccccc1,inactive
15,CCCOc1ccc(CN(CCO)CCO)cc1C(=O)OC,8.28 µM (active)
16,CC(NC(=O)COc1cccnc1[N+](=O)[O-])c1ccc(Cl)cc1Cl (stereo unspecified),inactive
17,Cn1c(=O)oc2cc(S(=O)(=O)N3CCC(C(=O)Nc4ccc(OC(F)(F)F)cc4)CC3)ccc21,inactive
18,COc1cccc(N(C(=O)c2snc(C(N)=O)c2N)C(C(=O)NCC2CCCO2)c2c[nH]c3ccccc23)c1 (stereo unspecified),inactive
19,O=[N+]([O-])c1cc([N+](=O)[O-])c2cccnc2c1O,inactive
20,CCOC(=O)c1c(NC(=O)CCl)sc(C(=O)N(CC)CC)c1C,9.28 µM (active)
21,Cn1c(CCC(=O)Nc2ccccc2F)nnc1SCC(=O)Nc1ccccc1Cl,inactive
22,COc1cccc(OCc2nnc3n2N=C(c2ccccc2)C(CC(=O)O)S3)c1 (stereo unspecified),inactive
23,CCCc1cc(=O)oc2c(C)c(OC(C)C(=O)NCC(O)c3ccccc3)ccc12 (stereo unspecified),inactive
